# Records with an inconclusive call do not appear. A call without a number means that no potency is given here. Active and inactive are the calls of the source. Calls come from the whole dose curve; as a rule, active = well fitted curve in the direction sought with a large enough effect in the repeat runs; inconclusive = weak or mixed curves; inactive = no such curve, though single readings can be large; an effect the other way counts as inactive or inconclusive.
# Molecular target: Voltage-gated inwardly rectifying potassium channel KCNH2 (Homo sapiens) (UniProt Q12809)
# Sequence (Q12809 whole entry, looked up): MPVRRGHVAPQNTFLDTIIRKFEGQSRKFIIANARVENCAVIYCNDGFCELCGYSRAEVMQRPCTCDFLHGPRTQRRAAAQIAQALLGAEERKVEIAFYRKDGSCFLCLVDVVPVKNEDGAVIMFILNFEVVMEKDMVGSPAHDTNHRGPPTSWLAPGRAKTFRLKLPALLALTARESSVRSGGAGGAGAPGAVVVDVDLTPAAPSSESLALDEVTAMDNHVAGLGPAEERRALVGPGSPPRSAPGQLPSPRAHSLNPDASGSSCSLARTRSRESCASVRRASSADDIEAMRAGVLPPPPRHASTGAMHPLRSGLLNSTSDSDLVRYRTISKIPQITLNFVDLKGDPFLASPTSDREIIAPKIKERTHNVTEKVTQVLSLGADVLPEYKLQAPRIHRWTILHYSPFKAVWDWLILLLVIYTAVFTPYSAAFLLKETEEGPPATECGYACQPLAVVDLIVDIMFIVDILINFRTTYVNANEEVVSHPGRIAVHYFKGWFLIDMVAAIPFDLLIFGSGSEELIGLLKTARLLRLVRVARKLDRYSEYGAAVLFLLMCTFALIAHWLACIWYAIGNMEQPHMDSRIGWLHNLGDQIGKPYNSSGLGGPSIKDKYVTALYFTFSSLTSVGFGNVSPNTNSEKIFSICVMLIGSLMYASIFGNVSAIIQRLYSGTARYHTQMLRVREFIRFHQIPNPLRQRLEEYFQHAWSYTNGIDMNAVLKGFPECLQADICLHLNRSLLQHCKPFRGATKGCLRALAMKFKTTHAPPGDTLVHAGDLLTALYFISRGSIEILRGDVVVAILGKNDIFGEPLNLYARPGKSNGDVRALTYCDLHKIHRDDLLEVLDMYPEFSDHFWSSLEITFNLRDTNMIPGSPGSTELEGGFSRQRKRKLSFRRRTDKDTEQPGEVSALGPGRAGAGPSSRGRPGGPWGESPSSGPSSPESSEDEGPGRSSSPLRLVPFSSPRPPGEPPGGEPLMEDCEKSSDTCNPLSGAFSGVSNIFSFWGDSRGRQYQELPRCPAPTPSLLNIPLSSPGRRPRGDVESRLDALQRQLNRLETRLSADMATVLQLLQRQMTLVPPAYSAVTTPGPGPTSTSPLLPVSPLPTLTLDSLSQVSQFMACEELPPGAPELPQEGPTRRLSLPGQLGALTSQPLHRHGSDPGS
# Experiment: Human Ether-a-go-go-Related Gene (hERG) channel small molecule antagonists: fluorescence cell-based qHTS assay (AID 1671200)
# Settings: hERG-U2OS cells, FluxOR thallium flux fluorescence; series mostly up to 76.8 µM
# In short: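 Measured: Tl+ flux via fluorescence (480/540 nm) in hERG-expressing U2OS cells after 1 h dye loading at room temperature.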
# Note: nearly all actives have a fitted effect of over 50% in size.
# Potency is the fitted concentration of half-maximal effect.
row,Compound,Potency
1,O=CNNC=O,inactive
2,FC(F)(F)C(F)(F)C(F)(F)C(F)(F)CCI,inactive
3,CCCCCc1ccco1,inactive
4,Nc1ccc(F)cc1,inactive
5,CCCCCCCCCCCSCC(=O)O,inactive
6,O=C1NC(=O)c2cccc3cccc1c23,inactive
7,OCC(CO)n1cnc(-c2ccc(F)cc2)c1-c1ccnc(Oc2ccccc2)n1,inactive
8,CCNc1nc(N)nc(Cl)n1,inactive
9,CCCCCCCCCCCCCC(=O)OCC(O)CO (stereo unspecified),inactive
10,Cc1cc([N+](=O)[O-])ccc1N,inactive
11,CC1CCCC(=O)C1=O (stereo unspecified),inactive
12,CC(=O)NNC(C)=O,inactive
13,O=C(/C=C/c1ccc([N+](=O)[O-])cc1)c1ccccc1,inactive
14,O=P(O)(O)Oc1ccccc1,inactive
15,O=C(O)CCS,inactive
16,C/C(C=O)=C\c1ccccc1,inactive
17,CC(C)(C)C1(CCc2ccc(Cl)cc2)CO1 (stereo unspecified),24.5 µM (active)
18,CSSc1ccoc1C,inactive

# Molecular target: Cytochrome P450 3A4 (Homo sapiens) (UniProt P08684)
# Sequence (P08684 whole entry, looked up): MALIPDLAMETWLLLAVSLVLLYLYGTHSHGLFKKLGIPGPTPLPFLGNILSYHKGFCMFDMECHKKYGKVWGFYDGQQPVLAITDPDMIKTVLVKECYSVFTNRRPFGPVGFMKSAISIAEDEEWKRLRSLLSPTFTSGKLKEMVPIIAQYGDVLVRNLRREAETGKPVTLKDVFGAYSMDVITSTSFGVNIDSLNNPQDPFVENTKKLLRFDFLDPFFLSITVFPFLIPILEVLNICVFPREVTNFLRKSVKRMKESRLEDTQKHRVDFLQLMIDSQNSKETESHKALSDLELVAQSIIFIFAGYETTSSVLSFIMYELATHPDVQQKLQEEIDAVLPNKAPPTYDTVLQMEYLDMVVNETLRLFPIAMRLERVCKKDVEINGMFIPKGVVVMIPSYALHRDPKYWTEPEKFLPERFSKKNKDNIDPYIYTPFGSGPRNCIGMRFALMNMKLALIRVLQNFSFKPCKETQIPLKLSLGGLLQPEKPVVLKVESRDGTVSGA
# Experiment: Cytochrome P450 Family 3 Subfamily A Member 4 (CYP3A4) small molecule antagonists: luciferase reporter qHTS assay (AID 1671201)
# Settings: P450-Glo CYP3A4 enzyme, luciferin luminescence, 1 h; series mostly up to 115 µM
# In short: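 Setup: enzyme-substrate mix, compound pin transfer, 10 min RT. Reaction: NADPH regeneration solution, 1 h RT. Readout: detection reagent stops turnover, luminescence measured after 20 min, expressed in relative luminescence units.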
row,Compound,Potency
1,CC(=O)OCCC(C)CC(C)(C)C (stereo unspecified),inactive
2,C[C@@H]1C[C@H]2[C@@H]3CCC4=CC(=O)C=C[C@]4(C)[C@@]3(F)[C@@H](O)C[C@]2(C)[C@@]1(O)C(=O)COP(=O)(O)O,inactive
3,CCN(Cc1cccc(S(=O)(=O)O)c1)c1ccc(C(=C2C=CC(=[N+](CC)Cc3cccc(S(=O)(=O)O)c3)C=C2)c2ccc(O)cc2S(=O)(=O)[O-])cc1,19.3 µM (active)
4,CC(CCc1ccc(O)cc1)NCCc1ccc(O)c(O)c1 (stereo unspecified),inactive
5,COC1CCC=CO1 (stereo unspecified),inactive
6,CC(C)(C)CCCCCCOC(=O)c1ccccc1C(=O)OCCCCCCC(C)(C)C,inactive
7,O=C(c1ccccc1)C1CCC1,inactive
8,Oc1ccc2c(c1)Cc1ccccc1-2,inactive
9,O=[N+]([O-])c1ccc2ncccc2c1,inactive
10,O=c1[nH]c2cc(C(F)(F)F)c(N3CCOCC3)cc2n(CP(=O)(O)O)c1=O,inactive
11,CC(C)OC(=O)c1ccccc1C(=O)OC(C)C,inactive
12,COc1ccc(C(=O)NCc2ccc(OCCN(C)C)cc2)cc1OC,inactive
13,O=c1[nH][nH]c(=O)c2cc([N+](=O)[O-])ccc12,inactive
14,COc1ccc(-n2nc(C(F)F)cc2-c2ccc(S(C)=O)cc2)cc1 (stereo unspecified),31.7 µM (active)
15,O=C(NS(=O)(=O)/C=C/c1ccccc1)c1ccc(F)cc1Cl,inactive
16,N[C@@H](Cc1cc(I)c(O)c(I)c1)C(=O)O,inactive
17,O=S(=O)(Cl)c1c(Cl)cccc1Cl,inactive
18,CC(=O)C(C)=O,inactive
19,CC[C@@H](CO)NCCN[C@@H](CC)CO,inactive

row,Compound,Potency
1,CCN(CC)c1ccc(C(=C2C=CC(=[N+](CC)CC)C=C2)c2ccc(S(=O)(=O)O)cc2S(=O)(=O)[O-])cc1,8.94 µM (active)
2,O=CNNC=O,inactive
3,FC(F)(F)C(F)(F)C(F)(F)C(F)(F)CCI,inactive
4,CCCCCc1ccco1,23.2 µM (active)
5,Nc1ccc(F)cc1,inactive
6,CCCCCCCCCCCSCC(=O)O,inactive
7,O=C1NC(=O)c2cccc3cccc1c23,inactive
8,OCC(CO)n1cnc(-c2ccc(F)cc2)c1-c1ccnc(Oc2ccccc2)n1,inactive
9,CCNc1nc(N)nc(Cl)n1,inactive
10,CCCCCCCCCCCCCC(=O)OCC(O)CO (stereo unspecified),inactive
11,Cc1cc([N+](=O)[O-])ccc1N,inactive
12,CC1CCCC(=O)C1=O (stereo unspecified),inactive
13,CC(=O)NNC(C)=O,inactive
14,O=C(/C=C/c1ccc([N+](=O)[O-])cc1)c1ccccc1,inactive
15,O=P(O)(O)Oc1ccccc1,inactive
16,O=C(O)CCS,inactive
17,C/C(C=O)=C\c1ccccc1,inactive
18,CC(C)(C)C1(CCc2ccc(Cl)cc2)CO1 (stereo unspecified),inactive
19,CSSc1ccoc1C,inactive
